# Compound activity from PubChem.
# PMP22 txn: modulates PMP22 transcription in S16 Schwann cells; 2% of 43,000 active; S16 Pmp22-F2sN Schwann cells, FLuc/NLuc coincidence luminescence, 24 h; AID 1508649; Potency, µM (series often up to 57.5 µM), usual class: inhibitors; active means clear falling dose curves in both reporters; inconclusive means both reporters move, but less clearly or upward; inactive means either reporter flat; the % is the NLuc reporter signal
#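 Luminescent read-out of sequential FLuc and NLuc signals from a reporter embedded in the Pmp22 3' UTR of S16 Schwann cells, taken after 24 h compound exposure at 37C; compounds reducing both signals score as inhibitors of expression.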
# SKOV3 invasion: inhibitors of ovarian cancer cell adhesion and invasion in omental model; SKOV3ip1-GFP adhesion/invasion on 3D omental model, fluorescence; Potency, µM (top dose mostly 45.8 µM), most hits filed as inhibitors; 0.1% of 46,000 active; AID 1963576; further: nearly all actives have a fitted effect of over 65% in size
#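 Adhesion/invasion was scored as fixed GFP-labeled SKOV3ip1 cell counts (488/509 nm), normalized to DMSO and tomatine controls. Cancer cells in serum-free medium, with four compound doses (0.36-46 umol/L), sat 2 hr at RT then 16 hr at 37 C on a 48 hr fibroblast/mesothelial/ECM culture.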
# p53null 39C tox: p53 null cell cytotoxicity, nonpermissive temperature; 0.97% of 55,000 active; AID 904; H1299 p53-null (neo) cells, 39C, ATPlite viability, 24 h; Potency, µM (top dose mostly 46.1 µM), most hits filed as cytotoxic; further: nearly all actives have a fitted effect of over 50% in size
#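 ATP-luminescence viability readout (ATPlite, 20 min RT) after 24 hr compound treatment at 39C of H1299-neo or H1299-p53A138V cells; titration up to 46 uM; normalized to DMSO and 100 uM tamoxifen; Hill-fit AC50.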
# p53null 32C kill: p53 null cell cytotoxicity, permissive temperature. H1299-neo p53 null cells, ATP luminescence, 24 h, 32C. Potency, µM (doses to about 46.1 µM), hits mostly cytotoxic. 0.62% of 55,000 active; further: nearly all actives have a fitted effect of over 55% in size
#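 H1299-neo (p53-null) cells, 600/well, were pre-incubated overnight at 37C, then exposed to compounds at up to 46 uM for 24 hr at 32C. Viability was measured as ATP content by luminescence, and AC50 values came from Hill fits.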
# mTORC1 inh: mTORC1 pathway inhibition measured by phospho-rpS6 | Tsc2-/- p53-/- MEF, phospho-rpS6 immunofluorescence/PI, 24 h | Potency, µM (series often up to 38.3 µM), actives largely listed as inhibitors | 0.78% of 44,000 active; further: nearly all actives have a fitted effect of over 50% in size
#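 Tsc2-/-, p53-/- mouse embryonic fibroblasts (empty-vector line) exposed to compound 24 hrs at 37 C, fixed, immunostained for phospho-rpS6 and counterstained with propidium iodide. Acumen laser scanning gives % positive cells from Alexa 488/PI ratio, thresholded using 7.5 nM rapamycin; PI count gives viability.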
# S16 viability: S16 Schwann cell cytotoxicity | S16 Pmp22-F2sN Schwann cells (luciferase reporters placed in the Pmp22 gene) viability, CellTiter-Glo, 24 h | Potency, µM (highest dose often 57.5 µM), most hits filed as cytotoxic | 0.48% of 43,000 active; further: nearly all actives have a fitted effect of over 65% in size
#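 Rat S16 Schwann reporter line, 24 h treatment with library compounds delivered at 23 nL per well. Cell viability by CellTiter-Glo luminescence.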
# Hits are given with their value; - = inactive; ? = inconclusive; . = no result given. Rows were chosen to be rich in hits. Some 3.1% of all compounds tested hit in one or more screens of this group. Unless noted, the call rests on the fitted dose curve; in most records, active means well fitted curve in the direction sought with a large enough effect; inconclusive means small, poorly fitted or top-dose-only effect, or another doubt; inactive means no such curve, though single readings can be large; an effect the other way counts as inactive or inconclusive.
SMILES,PMP22 txn,SKOV3 invasion,p53null 39C tox,p53null 32C kill,mTORC1 inh,S16 viability
Cc1ccc(-c2cn3c(n2)sc2cc(C(=O)NCCCN4CCCCC4)ccc23)cc1,8.9µM,8.9µM,-,-,-,4µM
Cc1cn([C@@H]2O[C@H](CO)[C@@H](O)[C@H]2F)c(=O)[nH]c1=O,.,-,.,.,.,.
COc1cc(-c2oc3ccc(C)cc3c(=O)c2O)cc(OC)c1OC,-,-,?,?,?,-
COC(=O)c1cc(S(=O)(=O)N2CCN(c3cccc(C)c3)C(C)C2)cn1C (centres undefined),-,-,12.6µM,-,-,-
O=C(O)CCSc1nnc(-c2ccc(Cl)cc2Cl)o1,?,-,?,?,-,-
O=C(O)[C@@H](c1ccc(OCc2ccc3ccccc3n2)cc1)C1CCCC1,.,-,.,.,.,.
Fc1ccc(Nc2nc3nonc3nc2Nc2cccc(C(F)(F)F)c2)cc1,7.27µM,-,5.62µM,?,?,8.91µM
O=C(c1ccc(C(=O)N2CCC(N3CCCC3)CC2)c(Nc2ccccc2)c1)N1CCC(N2CCCC2)CC1,.,-,.,.,.,.
C=CCSc1nc2ccccc2n1S(=O)(=O)c1ccc(C)cc1,.,.,-,-,.,.
CNC1[C@H](O)C(O[C@@H]2C(O)C(O[C@H]3O[C@H]([C@@H](C)NC)CC[C@H]3N)[C@@H](N)C[C@H]2N)OC[C@]1(C)O (some centres undefined),.,-,.,.,.,.
COc1ccccc1Nc1nn2c(=O)c3ccc(C(=O)NCc4cccs4)cc3nc2s1,10µM,-,?,10µM,-,7.9µM
Cc1ccc(C)c(CSc2ccc3nnc(CCNS(=O)(=O)c4ccccc4)n3n2)c1,-,-,-,-,-,-
CNC(=O)c1ccc(C)c(-n2c(C)cc(OCc3ccc(F)cc3F)c(Br)c2=O)c1,.,-,.,.,.,.
Cc1[nH]n2c(=O)cc(-c3ccc(Cl)cc3)nc2c1-c1ccccc1,8.5µM,-,.,.,?,10µM
O=C(Nc1cccc(Br)c1)c1cc(-c2ccc3c(c2)OCCO3)on1,-,-,?,?,-,-
Cc1cccc2c1-c1sc(C(=O)N(C)c3cccc(C(F)(F)F)c3)cc1CO2,-,-,-,-,-,-
COc1ccccc1Nc1nn2c(=O)c3ccc(C(=O)NCCc4ccccc4)cc3nc2s1,5.6µM,?,6.3µM,?,?,8.9µM
Cc1cccc(NC(=O)c2cc(-c3ccc4c(c3)OCCO4)on2)c1,-,-,1.26µM,1.26µM,-,-
COc1cc(-c2nc3cnccn3c2Nc2ccc(C(C)C)cc2)ccc1O,?,-,16µM,?,15µM,?
Nc1nc2[nH]cc(CCc3ccc(C(=O)N[C@@H](CCC(=O)O)C(=O)O)cc3)c2c(=O)[nH]1,.,-,.,.,.,.
COc1ccc(/C=C\c2onc(C)c2S(=O)(=O)N2CCC(C(=O)Nc3ccc(C)c(F)c3)CC2)cc1,?,-,-,-,-,-
CCC(=O)NC[C@H](Cc1ccc(OCCc2nc(-c3ccccc3)oc2C)cc1)NC(C)=CC(=O)c1ccc(C(F)(F)F)cc1,.,-,.,.,.,.
COc1ccc(-c2nc(CN3CCC(C(=O)NCCCN4CCN(c5ccccc5F)CC4)CC3)c(C)o2)cc1OC,?,7.1µM,-,-,15µM,?
Cc1ccc2nc(-c3cccc(N)c3)[nH]c2c1,.,.,?,12.6µM,.,.
O=C(NC1CCCCC1)c1ccc(S(=O)(=O)N2CCCC2)cc1,.,.,-,-,.,.
SMILES,PMP22 txn,SKOV3 invasion,p53null 39C tox,p53null 32C kill,mTORC1 inh,S16 viability
CS(=O)(=O)N(CC(=O)NCCc1ccccc1)c1cc(C(F)(F)F)ccc1Cl,-,-,-,-,6.56µM,-
CC(=O)N(C)C1(c2ccccc2)CCN(CCC[C@]2(c3ccc(Cl)c(Cl)c3)CCCN(C(=O)c3ccccc3)C2)CC1,.,-,.,.,.,.
Cc1[nH]c(C=C2C(=O)Nc3ccccc32)c(C)c1CCC(=O)O,.,-,.,.,.,.
O=C(Nc1cccc(-c2nc3ncccc3o2)c1)c1ccc(-c2cccc(Cl)c2Cl)o1,.,?,10µM,13µM,?,.
CC(C)OC(=O)OCOP(=O)(CO[C@H](C)Cn1cnc2c(N)ncnc21)OCOC(=O)OC(C)C,.,-,.,.,.,.
CC(=O)Nc1ccc(S(=O)(=O)Nc2cccc(-c3ccc(N4CCC(C)CC4)nn3)c2)cc1,.,-,3.2µM,4µM,-,.
Cc1ccc(O)c(NC(=O)c2noc3c2CCCCC3)c1,?,-,13µM,13µM,-,-
COc1ccccc1Nc1c2c(nc3ccc(NC(=O)c4ccc(OC)c(OC)c4)cc13)CCCC2,?,?,22µM,?,?,?
O=C(CSc1nc2c(c(=O)[nH]1)CN(Cc1ccc(F)cc1)CC2)Nc1cccc(C(F)(F)F)c1,?,-,-,-,-,14µM
O=C(c1ccc(F)cc1)N1CCC[C@H](c2nc(-c3ccc(F)cc3)no2)C1,.,-,.,.,.,.
COc1ccc(-n2c(/C=C/c3ccccc3F)nc3cc(OC)c(OC)cc3c2=O)cc1Cl,-,-,-,-,-,10µM
O=C(CN1C(=O)C2(CCCC2)NC[C@H]1c1cc(F)cc(F)c1)Nc1ccc2c(c1)C[C@@]1(C2)C(=O)Nc2ncccc21,.,-,.,.,.,.
CCOC(=O)c1cccc(NS(=O)(=O)c2cc(-c3cnc(C4CC4)o3)ccc2C)c1,-,-,-,-,-,20µM
CCN(CC)CCOC(=O)c1ccc(NC(=O)CSc2cc(=O)n(CC)c3ccccc23)cc1,?,-,2.5µM,-,-,?
COc1cc(O)ccc1-c1nc2ccc(Br)cn2c1Nc1ccccc1C,?,?,20µM,?,-,-
COc1cc(Nc2nc(SCC(=O)c3ccc(Cl)c(Cl)c3)nc3ccccc23)cc(OC)c1,?,-,-,-,12µM,-
COc1ccc(NC(=O)CCCS(=O)(=O)c2nc(-c3ccc(OC)c(OC)c3)cc(C(F)(F)F)n2)cc1OC,4.47µM,?,?,-,11.7µM,4.47µM
CCCCN1C(C(=O)c2ccccc2)=C(OC(=O)CC)c2ccccc2S1(=O)=O,?,-,?,13µM,?,-
COc1ccc(N2CCN(CCCNC(=O)c3ccc4nc(CCc5ccccc5)oc4c3)CC2)cc1,?,-,-,-,-,-
CC(C)(C)C(=O)Nc1ccc(-c2nc3ccccc3s2)cc1,-,?,0.63µM,0.5µM,-,-
Cc1cc(Nc2cccc(C(F)(F)F)c2)nc2ccc(NC(=O)c3cccnc3)cc12,?,11µM,?,28µM,?,?
C=C1[C@H](n2cnc3c(=O)[nH]c(N)nc32)C[C@H](O)[C@H]1CO,.,-,.,.,.,.
CCCCN(Cc1ccco1)C(=O)c1cc2c(s1)-c1c(C)cccc1OC2,?,-,-,-,-,-
FC(F)(F)c1ccc(Nc2nc3ccc(Oc4ccnc(-c5ncc(C(F)(F)F)[nH]5)c4)cc3[nH]2)cc1,.,-,.,.,.,.
